Here are results for 21 compounds from PubChem BioAssay (NCI).

This is part of a sample that, as a whole, favours compounds with a hit. Of some 79,000 tested, about 15% had one in any assay. A number with no mark means an inactive call. Calls of active or inactive are those of the source. No stated cut-off is given here; in the data, active means growth inhibition above about 70%; inactive means the rest.

The nature of assay [1]: NCI Yeast Anticancer Drug Screen. Data for the rad50 strain (AID 155).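 Further: 0% = growth of vehicle-only cultures of the same strain.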 Conditions: S. cerevisiae rad50 strain growth inhibition; at 50.0 µM; hits give high values. The essentials: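 Relative growth inhibition (compound vs vehicle) was measured in yeast with a defined repair-gene alteration.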
Assay [2] in a line: NCI Yeast Anticancer Drug Screen. Data for the mec2-1 strain (AID 157). Conditions: S. cerevisiae mec2-1 strain, at 50.0 µM, hits give high values. A digest of the protocol:
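Mutant yeast (mec2-1) grown with compound; growth inhibition relative to vehicle control reported.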

Assay [3] can be described thus: NCI Yeast Anticancer Drug Screen. Data for the sgs1 mgt1 strain (AID 161).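 Further: 0% = growth of cultures given vehicle only.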 The following applies: S. cerevisiae sgs1 mgt1 strain, at 50.0 µM, hits give high values. A digest of the protocol:
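Compounds are added to genetically altered yeast, and growth is compared with cultures given vehicle alone to give percent inhibition.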

Assay [4] in a line: NCI Yeast Anticancer Drug Screen. Data for the cln2 rad14 strain (AID 165).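 Further: 0% = growth equal to vehicle treated cultures.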 The following applies: S. cerevisiae cln2 rad14 strain, at 50.0 µM, hits give high values. A digest of the protocol: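 Readout is yeast growth inhibition versus vehicle-treated controls, using a strain with cln2 and rad14 alterations exposed to compound.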
Assay [5] is described as follows: NCI Yeast Anticancer Drug Screen. Data for the bub3 strain (AID 167). Conditions: S. cerevisiae bub3 mutant strain, at 50.0 µM, hits give high values. A digest of the protocol: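 Screening used yeast with an engineered genetic alteration affecting cell cycle control. Compound-exposed cultures were compared with vehicle cultures, and reduced growth was taken as inhibition.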

The nature of assay [6]: NCI Yeast Anticancer Drug Screen. Data for the mlh1 rad18 strain (AID 175). Conditions: S. cerevisiae mlh1 rad18 strain growth inhibition; at 50.0 µM; hits give high values. The essentials:
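Genetically defined yeast (DNA repair-deficient) exposed to compounds; growth inhibition determined relative to vehicle.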

Take `Cc1ccc(C2=CSc3ccccc3N2)cc1`: the growth inhibition in assay [1] was 24.8%; in assay [2] it was 38%; in assay [3] it was 45.6%; in assay [4], -13.9%; in assay [5], 62.5%; in assay [6], 29.2%.

On to `CC(=O)OCCOc1ccc(C(C)(C)C)cc1`, for which the growth inhibition is 45% in assay [1]; -18.4% in assay [2]; 9.25% in assay [3]; 32.5% in assay [4]; 11.8% in assay [5]; 15.2% in assay [6].

`CN1C(=O)CC(c2cccc(C3CC(=O)N(C)C3=O)n2)C1=O` (stereo unspecified): the growth inhibition was -18.6% in assay [1]; -23.7% in assay [2]; -17.6% in assay [3]; -5.8% in assay [4]; -11.7% in assay [5]; -13.7% in assay [6].

For `CC1(CCl)Nc2ccccc2C(=O)N1c1ccc(Cl)cc1` (stereo unspecified), the growth inhibition in assay [1] is -2.45%; in assay [2], -13.9%; in assay [3], 8.95%; in assay [4] it was -2.05%; in assay [5], 20.9%; in assay [6], -0.5%.

For `COC(=O)C1CC2c3[nH]c4ccccc4c3CCN2C1` (stereo unspecified), the growth inhibition in assay [1] was -4.85%; in assay [2], -8.25%; in assay [3], -17.1%; in assay [4], -11.4%; in assay [5] it was -4.1%; in assay [6] it was -10.5%.

For the compound `Cn1ncc(=O)[nH]c1=O`, the growth inhibition in assay [1] was -15.2%; in assay [2], -5.2%; in assay [3], -23.4%; in assay [4] it was 10.1%; in assay [5], -9.85%; in assay [6], -10.3%.

Consider `CCn1c2ccccc2n2c(=O)c3c(c(C#N)c12)CCCC3`, for which the growth inhibition was 4.6% in assay [1]; 13.2% in assay [2]; -30.1% in assay [3]; -8.6% in assay [4]; -33.9% in assay [5]; -18.5% in assay [6].

Take `CCCCCCCCCCCCCCCCCCCC/C=C/C1CC(=O)OC1=O` (stereo unspecified): the growth inhibition in assay [1] is -4.8%; in assay [2], -6%; in assay [3], 16.9%; in assay [4] it was 26.8%; in assay [5] it was 16.9%; in assay [6] it was 7.1%.

Take `O=C(C1OC1c1cccc([N+](=O)[O-])c1)C12CC3CC(CC(C3)C1)C2` (stereo unspecified): the growth inhibition in assay [1] was 12.5%; in assay [2], 32%; in assay [3], 37.2%; in assay [4], 17.1%; in assay [5], 53%; in assay [6], 54.5%.

`CCCCCCC(O)CCCCCCCCCCC(=O)OC` (stereo unspecified): the growth inhibition in assay [1] was 33.1%; in assay [2] it was 4.5%; in assay [3], 20.6%; in assay [4], -26.4%; in assay [5] it was 12.8%; in assay [6] it was 33.8%.

On to `C/C(N=NC(=S)N1CCC(C)CC1)=C1\C=CC=CN1O`, for which the growth inhibition in assay [1] was 97.3% (active); in assay [2], 91.5% (active); in assay [3], 95.9% (active); in assay [4] it was 87.2% (active); in assay [5] it was 48%; in assay [6], 98.3% (active).

Regarding `COc1ccc(OC)c(NC(=O)OCc2ccc3c(c2)OCO3)c1`, the growth inhibition was 1.25% in assay [1]; -14% in assay [2]; 5.45% in assay [3]; 10.2% in assay [4]; 26.9% in assay [5]; -4.7% in assay [6].

`CC(=O)N1CCN(C=S)CC1`: the growth inhibition in assay [1] is -16.5%; in assay [2], -9.6%; in assay [3], -5.65%; in assay [4], 15.8%; in assay [5], -4.05%; in assay [6], -15.5%.

As to `CN(C)C(=O)C1C2C=CC(CCC2)C1C(=O)N(C)C` (stereo unspecified), the growth inhibition in assay [1] is 13.1%; in assay [2] it was 15.6%; in assay [3], 15.8%; in assay [4] it was 13.7%; in assay [5] it was 15.7%; in assay [6], 14.1%.

Take `CCCOC(=O)C1(C)CCC(=O)O1` (stereo unspecified): the growth inhibition is 3.7% in assay [1]; 6.1% in assay [2]; 23.4% in assay [3]; -19.9% in assay [4]; -13.2% in assay [5]; -8.85% in assay [6].

Regarding `COc1ccc(/C=C(/C#N)C(N)=O)c(OC)c1`, the growth inhibition is 1.85% in assay [1]; -15.8% in assay [2]; -34.1% in assay [3]; -34.9% in assay [4]; -31.8% in assay [5]; 2.55% in assay [6].

As for `Nc1cnc(Nc2cccc3ccccc23)o1`, the growth inhibition in assay [1] was -26.3%; in assay [2], -35.3%; in assay [3], -14.1%; in assay [4] it was 0.35%; in assay [5], 8.85%; in assay [6], -15.7%.

`COc1ccc(NC(=O)COC(=O)c2cccc3c(=O)c4ccccc4[nH]c23)cc1`: the growth inhibition in assay [1] was 43.4%; in assay [2], 41.2%; in assay [3], 27.4%; in assay [4], 23.2%; in assay [5], 21.2%; in assay [6], 48.6%.

For the compound `Cc1cc(=O)n(NC(N)=O)c(C)c1C(=O)O`, the growth inhibition in assay [1] is -0.8%; in assay [2], 0.45%; in assay [3], -13.8%; in assay [4], -29.5%; in assay [5], -1.3%; in assay [6], -5.45%.

Take `COc1cc2c(c3oc(=O)cc(CCC(=O)O)c13)C1CC(=O)OC1O2` (stereo unspecified): the growth inhibition was 3.75% in assay [1]; -16.6% in assay [2]; -9.15% in assay [3]; 1% in assay [4]; -10.7% in assay [5]; 10.8% in assay [6].

For `CO/C=C/CCCO`, the growth inhibition was -14.8% in assay [1]; -16.5% in assay [2]; -14.8% in assay [3]; 7.55% in assay [4]; -3.55% in assay [5]; -9.7% in assay [6].
